“And” between values parts separate entries of the source, which are not always exact repeats. Equal entries are not always repeated. Out of some 290,000 compounds screened, about 890 (0.31%) were called active. Rule as the data show it: active = inhibition mostly above about 52% (no sharp cut-off); inactive = mostly below about 76%. The list comes from a sample in which actives are over-represented; it also holds similar structures and randomly drawn compounds. More than one record can exist for a structure, and the calls need not agree.
Assay: inhibitors of HIV fusion peptide binding, primary screen, biochemical, uHTS, fluorescence dequenching (AID 1986)
Details: cell-free peptide binding, 30 min, stronger effect = higher value
[1] = measured here: repeat confirmation average inhibition, at 18.6 µM

SMILES | inhibition (at 20 µM) | inhibition [1] [%]
CC1=CC2=NC(=O)/C(=C/c3coc4ccc(Cl)cc4c3=O)C(=N)N2O1 | 99.7% (active) | 62.3
O=C(Nc1nnc(-c2cccc(F)c2)s1)Nc1ccccc1F | 0.6% (inactive) | –
COc1ccc2cc(CN(CC3CCCO3)S(=O)(=O)c3ccccc3)c(=O)[nH]c2c1 (stereo not drawn) | 1.4% (inactive) | –
Cc1nc(NC(=O)/C=C/c2ccccc2)sc1C(=O)N1CCCCC1 | -0.3% (inactive) | –
Cc1ccc(C)c(S(=O)(=O)Nc2ccc(C(=O)NCCCN3CCCC3=O)cc2)c1 | 0.7% (inactive) | –
O=C1N=C(N2CCCC2C(=O)O)S/C1=C\c1ccco1 (stereo not drawn) | 52.2% (active) | –
CCOc1cccc(-c2nnc(SCC(=O)Nc3ccc(OC)c(OC)c3)n2N)c1 | -0.9% (inactive) | –
COC(=O)c1ccc(C(=O)OC)c(=O)[nH]1 | -0.4% (inactive) | –
O=C(Nc1ccncc1)Nc1ccc(F)c(Cl)c1 | 0.5% (inactive) | –
CCCCCCCCCC[n+]1cccc(C(=O)N(CC)CC)c1 | 3% (inactive) | –
O=C(NCCN1C(=O)S/C(=C\c2ccc(OC(F)F)cc2)C1=O)[C@@H]1CCCN1C(=O)c1cccs1 | 0.1% (inactive) | –
Cn1nc(-c2ccccc2)c(/C=N/O)c1Cl | -1.8% (inactive) | –
Cc1ccccc1N1C(=O)c2cccc3c(N(C)CCO)ccc(c23)C1=O | 2.4% (inactive) | –
O=C(/C=C/c1c[nH]c2ccccc12)c1ccccc1 | -2.9% (inactive) | –
CC(=O)Nc1sc(N/N=C/c2ccccc2)nc1-c1ccc(C)cc1 | 0.1% (inactive) | –
CCC(C)NC(=O)c1ccccc1NC(=O)COc1ccc(OC)cc1 (stereo not drawn) | 1% (inactive) | –
O=C(NC1CCCCC1)Oc1cc2oc(=O)sc2cc1Br | -1.5% (inactive) | –
Cc1ccc(S(=O)(=O)Nc2ccccc2C(=O)Nc2nc(-c3ccc(F)cc3)cs2)cc1 | 65.5% (active) | –
O=c1c(/C=N/O)c(Nc2ccccc2)nc2ccccn12 | -2.7% (inactive) | –
COc1cccc(/C=c2\s/c(=C/C(=O)c3ccc(C)cc3)[nH]c2=O)c1OC | 4.7% (inactive) | –
O=C(N=Nc1c(O)[nH]c2ccccc12)c1ccc(CN2CCOCC2)cc1 | -1.7% (inactive) | –
O=C(O)c1cc(-c2ccco2)nc2ccc(Br)cc12 | 51.2% (inactive) and 65% (active) | 11.6
C(=C\c1ccco1)/C1=NN(c2ccccc2)C(c2ccco2)C1 (stereo not drawn) | 81.8% (active) | –
CCCCc1ccc(-c2csc(/C(C#N)=C/c3ccco3)n2)cc1 | 49.9% (inactive) | –

SMILES | inhibition (at 20 µM) | inhibition [1] [%]
CCOC(=O)C(=Cc1ccc(-c2ccsc2C(=O)OC)o1)C(=O)OCC | 2.2% (inactive) | –
CCN(CC)CC(O)CCCCCCCCC(=O)OC (stereo not drawn) | -0.6% (inactive) | –
CCOc1ccc(/C=c2\sc3nc(-c4ccco4)nn3c2=O)cc1OCC | 21.5% (inactive) | –
O=C(N/N=C/c1ccc([N+](=O)[O-])o1)c1cn(-c2ccccc2)nc1-c1ccc(Cl)cc1 | 64% (active) | –
COc1cc2nc(CN3CCN(C(c4ccccc4)c4ccccc4)CC3)[nH]c(=O)c2cc1OC | 2.2% (inactive) | –
Cc1cc(C)c(NC(=O)CCCSc2nnc(N)s2)c(C)c1 | -0.5% (inactive) | –
COc1ccc(Cl)cc1N1C(=O)CN(Cc2cc(OC)c(OC)c(OC)c2)C1=S | 1% (inactive) | –
Cc1cc(C)n2nc(C(=O)N3CCOCC3)nc2n1 | -0.9% (inactive) | –
CCOc1ccc(Br)cc1S(=O)(=O)NCCN(C)C | 2% (inactive) | –
CCOC(=O)C1=C(O)/C(=C/c2cc(OC)c(OC)c(OC)c2)SC1=Nc1ccc(OC)cc1 | -0.4% (inactive) | –
Oc1c(/C=N/c2ccccn2)sc2ccccc12 | 6.4% (inactive) | –
Cc1ccc(OCC(=O)N/N=C\c2ccc(-c3cccc(C(=O)O)c3)o2)c(C)c1 | 56.8% (active) | –
O=c1c(/C=N/Nc2ccccc2)c(Sc2nnnn2-c2ccccc2)nc2ccccn12 | 96.2% (active) | –
COc1cc(/C=C(/C#N)c2nc(-c3cc4ccccc4oc3=O)cs2)cc([N+](=O)[O-])c1O | 66.8% (active) | –
Cc1csc(N/N=C/c2ccc(O)c([N+](=O)[O-])c2)n1 | 0% (inactive) | –
C=CCn1c(CCC(O)COCCC)n[nH]c1=S (stereo not drawn) | -0.8% (inactive) | –
CCOC(Cn1c(SCc2cc(C(C)=O)ccc2OC)nc2ccccc2c1=O)OCC | 3.3% (inactive) | –
N#Cc1c(Cl)nc(SCc2ccccc2)nc1-c1ccccc1 | -2.7% (inactive) | –
Cc1cc(S(=O)(=O)N2CCOCC2)ccc1OCC(=O)Nc1cccc(F)c1 | -1.3% (inactive) | –
CCCOc1c(Br)cc(C(N)=O)cc1OCC | -1.3% (inactive) | –
COc1ccc(C(=O)Nc2cccc(/C=C(\CCC(=O)O)c3nc4ccccc4s3)c2)cc1 | 59.2% (active) | –
O=C1c2cccc3c(N4CCCCC4)ccc(c23)C(=O)N1CCO | -0.2% (inactive) | –
COc1ccc(CC(=O)N(C)CC(=O)Nc2ccccc2SC)cc1 | 3.4% (inactive) | –
COc1cccc(/C=C(\CC(=O)O)c2nc3ccccc3s2)c1 | 3.6% (inactive) | –

SMILES | inhibition (at 20 µM) | inhibition [1] [%]
Cc1ccc2c(nc3s/c(=C\c4ccc(-c5ccccc5C(=O)O)o4)c(=O)n32)c1C | 88% (active) | 121
C=CCN(C(=O)CN1CCCCC1)c1nc(-c2ccccc2)cs1 | -1.5% (inactive) | –
O=C(O)CCCCCNC(=O)c1ccc(C(=O)NCCCCCC(=O)O)cc1 | 0.3% (inactive) | –
O=C(N/N=C/c1ccccn1)c1cc(C2CC2)[nH]n1 | -0.3% (inactive) | –
NC1=NC[C@H](CC2CCCCC2)N1CCc1cc(C(F)(F)F)cc(C(F)(F)F)c1 | 0.6% (inactive) | –
Cc1c(N=C2N=C(NC(=O)NC(C)(C)C)c3ccccc32)c(=O)n(-c2ccccc2)n1C | -0.2% (inactive) | –
Cc1cc(C)nc(SCc2nc(N)nc(-c3ccccc3O)n2)n1 | -1.6% (inactive) | –
O=[N+]([O-])c1nn(-c2ccc3c(c2)OCCO3)n(O)c1=NCc1ccc(F)cc1 | -3.5% (inactive) | –
O=C(CCN1C(=O)/C(=C/c2ccco2)SC1=S)Nc1ccc(O)cc1C(=O)O | 52.5% (inactive) | 30.6
O=C(Cc1cccs1)N/N=C/C=C/c1ccco1 | 31.2% (inactive) | –
NC(=O)C1CCN(C(=O)CN2CCc3ccccc32)CC1 | -0.5% (inactive) | –
CCOc1ccc(C2C(C(=O)c3ccco3)=C(O)C(=O)N2Cc2cccnc2)cc1 (stereo not drawn) | 0.5% (inactive) | –
COc1cc(/C=C(\C#N)c2nc(-c3cc4ccccc4oc3=O)cs2)ccc1O | 31.9% (inactive) | –
O=C(O)c1ccc(COc2ccccc2/C=C2\NC(=O)N(Cc3ccccc3)C2=O)cc1 | 31.4% (inactive) | –
Cc1ccc(/C=C2\SC(=S)N(C(Cc3ccccc3)C(=O)O)C2=O)cc1 (stereo not drawn) | 53.9% (active) | –
COc1ccc(OC)c(/C=C2\SC(=S)N(Cc3cccnc3)C2=O)c1 | 36.3% (inactive) | –
CCCCn1c(N)c(NCc2ccccc2OC)c(=O)[nH]c1=O | 2.3% (inactive) | –
Cn1cc(/C=C2\SC(=S)N(NC(=O)c3cccc(Cl)c3)C2=O)c2ccccc21 | 69.3% (active) | –
CCOC(=O)c1ccc2c(c1)C1C=CCC1C(C(=O)OCC)N2 (stereo not drawn) | 19.8% (inactive) | –
COc1ccccc1-n1c(C)cc(/C=C2/C(=N)N3C(=NC2=O)SN=C3S(C)(=O)=O)c1C | 58.1% (inactive) | 36.2
O=C(O)c1cc(-c2ccc(/C=C3/SC(=S)N(Cc4ccccc4)C3=O)o2)ccc1Cl | 58.1% (active) | –
COc1ccc(/C=C2\SC(c3ccc(C)cc3)=NC2=O)cc1OC | 97.6% (active) | 176
O=C(O)c1ccc(/C=C/c2nc3sc4c(c3c(=O)[nH]2)CCC4)cc1 | 33.6% (inactive) | –
CCOC(=O)c1c(C)[nH]c(C(=O)COC(=O)CCSc2ccccc2)c1C | 0.3% (inactive) | –

SMILES | inhibition (at 20 µM) | inhibition [1] [%]
CN=C(Nc1ccc(C(=O)OC)s1)c1ccc(Cl)cc1 | 0.5% (inactive) | –
CCOC(=O)c1c(-c2ccc(OC)cc2)csc1/N=C/C1C(=O)CCCC1=O | 52.3% (inactive) | 2.2
COc1ccc(CNC(=O)Cn2nc(C(F)(F)F)cc2C)cc1 | -0.1% (inactive) | –
COc1ccc(OC)c(/C=c2\sc3nc(-c4cccs4)nn3c2=O)c1 | 60.9% (active) | 58
CC1=C(C(=O)OCC2CCCO2)C(c2coc3ccc(Cl)cc3c2=O)C2=C(CCCC2=O)N1 (stereo not drawn) | -0.8% (inactive) | –
O=C1NC(=Nc2ccccc2)/C(=C/c2ccco2)S1 | 47.9% (inactive) | –
O=C1NN(c2cccc(Br)c2)C(=O)/C1=C/c1ccc(-c2cc([N+](=O)[O-])ccc2O)o1 | 56.9% (active) | –
CC(=O)Nc1cccc(NC(=O)c2ccc([N+](=O)[O-])cc2Cl)c1 | 3.5% (inactive) | –
COc1ccc(/C=c2\sc3nc(-c4ccccc4OC)nn3c2=O)c(OC)c1 | 11.2% (inactive) | –
CC(=O)N1CC=C2C(C#N)=C(N)C(C#N)(C#N)[C@H](c3ccoc3)[C@H]2C1 | 29% (inactive) | –
CCOC(=O)C1=C(CC)OC(N)=C(C#N)C1c1ccc(OC)c(C)c1OC (stereo not drawn) | -1.8% (inactive) | –
O=C(O)COc1ccc(/C=C2\SC(=Nc3ccccc3)N(c3ccccc3)C2=O)cc1 | 36.9% (inactive) | –
CCCCc1ccc(-c2csc(/C(C#N)=C/c3ccc(C)o3)n2)cc1 | 0.2% (inactive) | –
N#Cc1c(-c2ccccc2)cc(-c2ccco2)c(C#N)c1N | 70.5% (active) | –
CCN(CC)c1ccc2c(C)c(Cl)c(=O)oc2c1 | 4.7% (inactive) | –
COC(=O)Cn1c(C)c(/C=C/c2cc[n+](C)cc2)c2ccccc21 | 46.3% (inactive) | –
CC(C)(C)N/N=C/c1c(O)n(-c2ccc(Cl)cn2)c(=O)c2ccccc12 | 4% (inactive) | –
CC(C)(C)c1ccc(NC(=O)C2CCCN(c3cnccn3)C2)cc1 (stereo not drawn) | -0.1% (inactive) | –
O=C(O)CCCNc1cc(N2CCN(C(=O)c3ccco3)CC2)c2noc3c2c1C(=O)c1ccccc1-3 | 70% (active) | –
CCCCC(=O)Nc1cccn2ncnc12 | 0.2% (inactive) | –
O=C(O)Cn1c2ccccc2c2ccccc21 | -1% (inactive) | –
O=c1c2c3c(sc2n(CCN2CCOCC2)c(=O)n1Cc1ccco1)CCCCC3 | -0.6% (inactive) | –
COc1ccc(S(=O)(=O)N(CCCN2CCOCC2)Cc2cccc(OC)c2OC)cc1 | -0.2% (inactive) | –

— PubChem BioAssay AID1986 (Sanford-Burnham Center for Chemical Genomics, 2009)
